In PubChem BioAssay AID624297 (National Center for Advancing Translational Sciences (NCATS), 2012):
Hit rate of the full screen: of about 340,000 compounds, about 6,200 (1.8%) were called active. Where a call stands in place of a potency, no number is given. Inconclusive results (about 10%) are left out. Calls follow the shape of the dose curve; as a rule, active = well fitted activation curve with a large enough effect; inconclusive = small, poorly fitted or top-dose-only effect; inactive = no such curve, though single readings can be large or run the other way. Only a selection was taken, and actives are over-represented in it overall.

Test: A quantitative high throughput screen for small molecules that induce DNA re-replication in SW480 colon adenocarcinoma cells. Also: nearly all actives have a fitted effect of over 55% in size.
Settings: Hoechst DNA content imaging, 48 h; series mostly up to 46.1 µM
Description: H Molecular Libraries Probe Production Network [MLPCN] NIH Chemical Genomics Center [NCGC] MLPCN Grant: Fast Track K99 CA136555 Assay Provider: Melvin DePamphilis, NICHD, NIH Assay Overview Eukaryotic cells normally restrict genome duplication to once per cell division. When this process is aberrant, DNA re-replication occurs when cells reinitiate DNA replication before the first round of replication is complete. DNA re-replication induces the DNA damage response, arrests cell proliferation, and triggers apoptosis. The cell cycle components cyclin A, Cdt-1, Cdc6 and geminin are critical regulators of this process and their misregulation results in DNA re-replication in normal and cancer cells. To identify compounds that induce re-replication in normal cells, an image-based assay was used to measure DNA content of nuclei, as detected by the fluorescent DNA binding dye, Hoechst. Cell nuclei were imaged by a fluorescence scanning plate imager and compounds that induce DNA re-replication were identified by the increase of nuclei with elevated fluorescence intensity
For screening, 250 cells in 5 uL/well were dispensed into black clear 1536-well plates (Aurora) using a solenoid-based dispenser. Following transfer of 23 nL compound or DMSO vehicle by a pin tool, the plates were incubated 48 hr at 37 C and 5% CO2. After addition of 1 uL/well Hoescht stain, the plates were incubated 40 min at 37 C, 5% CO2 and total intensity of fluorescent objects (nuclei) were enumerated by an Acumen Explorer Ex3 (TTP LabTech) fluorescence scanning plate imager (405 nm excitation, 500-530 nm emission). Keywords: NIH Roadmap, MLPCN, MLI, MLSMR, qHTS, NCGC, DNA replication, cancer
Potency is read from the fitted curve at half-maximal effect.

| Compound | Potency |
| --- | --- |
| CC1=CC(=Cc2sc3ccccc3[n+]2C)C=C(C)O1 | 5.8 µM (active) |
| CCOC(=O)CC(SP1(=S)OCC2(CCCCO2)C(C2CCCCO2)O1)C(=O)OCC (stereo not given) | inactive |
| CC[C@H]1CN2CCc3cc(OC)c(OC)cc3[C@@H]2C[C@@H]1C[C@H]1NCCc2cc(OC)c(OC)cc21 | 0.291 µM (active) |
| C[C@]12CCCCC1=CC(=O)C1C2CC[C@@]2(C)C1C[C@@H](F)[C@@H]2O (stereo not given in full) | inactive |
| Cc1cccc([C@H](C)c2cnc[nH]2)c1C | inactive |
| CC1CC=CCC12C(=O)NC(=S)NC2=O (stereo not given) | inactive |
| CCC(=O)OC(Cc1ccccc1)(c1ccccc1)C(C)CN(C)C (stereo not given) | inactive |
| Cc1cc(C)c2c(c1)NP(=S)(c1ccccc1)N2 (stereo not given) | inactive |
| CCC1(C)CC(CCNCc2ccc(N(C)C)cc2)(c2ccc(F)cc2)CCO1 (stereo not given) | 18.4 µM (active) |
| CN1CCCC(=C(c2cccs2)c2cccs2)C1 | inactive |
| C[C@]12CCC3C(CC[C@H]4[C@H](O)[C@H](O)CC[C@]34C)C1CCC2=O (stereo not given in full) | inactive |
| COc1ccc(C2CC(c3cccs3)=NN2c2nc(C)c(C(C)=O)s2)cc1OC (stereo not given) | 14.6 µM (active) |
| CCOP(=O)(OCC)C(Nc1cccc(C)c1)c1ccc(F)cc1 (stereo not given) | inactive |
| COc1ccc2c3c1O[C@H]1C[C@@H](O)C=C[C@@]31CCN(C)C2 | inactive |
| O=C1NC(=O)C(CCOc2ccccc2)(CCc2ccccc2)C(=O)N1 | inactive |
| O=C(N/N=C/c1ccc([N+](=O)[O-])o1)c1cc([N+](=O)[O-])cc([N+](=O)[O-])c1O | inactive |
| CCOc1ccc(S(=O)(=O)NCc2ccc3c(c2)OCO3)cc1C | inactive |
| CC1CCCN1CCC(C(N)=O)(c1ccccc1)c1ccccc1 (stereo not given) | inactive |
| CCC1(c2ccccc2)C(=O)NC(=O)N(C)C1=O (stereo not given) | inactive |
| O=C(CSc1ccccc1)Nc1ccc(C(=O)Nc2cccc(O)c2)cc1 | inactive |
| CCC1(CC(C)c2ccccc2)C(=O)NC(=O)NC1=O (stereo not given) | inactive |
| CNC(C)[C@@H](O)c1ccccc1 (stereo not given in full) | inactive |
| O=C1NC(=O)C(Cc2ccccc2)C(=O)N1 | inactive |
| O=c1c2ccccc2nc(-c2ccccc2)n1-c1ccccn1 | inactive |
| c1ccc2sc(SNC3CCCCC3)nc2c1 | inactive |

| Compound | Potency |
| --- | --- |
| O=c1c2ccccc2nc(/C=C/c2ccco2)n1-c1ccccc1O | 20.6 µM (active) |
| CCC(C)n1c(O)c(/C=N/Nc2nc3c(c(=O)n(C)c(=O)n3C)n2C)c(=O)[nH]c1=S (stereo not given) | 23.1 µM (active) |
| O=C(NCc1cccs1)c1ccc(Br)o1 | inactive |
| C=C(C)C1(CCCC)C(=O)NC(=S)NC1=O | inactive |
| CCOC(=O)C1(c2ccccc2)CCN(CC(O)c2ccc(NC(C)=O)cc2)CC1 (stereo not given) | inactive |
| C=CCN1CCC23c4c5ccc(O)c4O[C@H]2C(=O)CC[C@@]3(O)C1C5 (stereo not given in full) | inactive |
| Cc1cc(=O)oc2c(C)c(OCC(=O)N3CCN(Cc4ccc5c(c4)OCO5)CC3)ccc12 | inactive |
| Cc1cc2ccccn2c1C(C[N+](=O)[O-])c1c(F)cccc1Cl (stereo not given) | 7.31 µM (active) |
| CC(CC(C#N)(c1ccccc1)c1ccccc1)N1CCCCC1 (stereo not given) | inactive |
| CC(=O)OC1C2(CC3N4C(=O)C5(CO)SSC4(CC31O)C(=O)N5C)OC(C)C(C)(C)C2=O (stereo not given) | 0.461 µM (active) |
| Cc1ncsc1CCCl | inactive |
| COc1ccc2c(c1)NP(=S)(c1ccccc1)N2 (stereo not given) | inactive |
| O=C(Cc1ccccc1[N+](=O)[O-])N1CCN(Cc2ccc3c(c2)OCO3)CC1 | 16.4 µM (active) |
| CC=C(C)C(=O)OC1CCN2CC=C(COC(=O)C(O)(C(C)OC)C(C)(C)O)C12 (stereo not given) | inactive |
| Cc1cc(-c2ccc(N)c(C)c2)ccc1N | inactive |
| CC1CNCCN1c1ccc(Cl)cc1 (stereo not given) | inactive |
| Fc1ccc(N2CCN(Cc3ccc4c(c3)OCO4)CC2)cc1 | inactive |
| CC1([N+](=O)[O-])COP(=O)(Nc2ccc(F)cc2)OC1 (stereo not given) | inactive |
| CCNC[C@H](O)c1cccc(O)c1 | inactive |
| Nc1ccc(Cc2ccc(N)c(Cl)c2)cc1Cl | inactive |
| CC(C)(C)CC(=O)Nc1nnc(SCC(=O)NCc2cccs2)s1 | inactive |
| O=c1c2ccccc2nc(-c2ccco2)n1-c1ccc(Br)cn1 | inactive |
| CC[N+]1(CCOC(=O)C(O)(c2ccccc2)c2ccccc2)CCCCC1 | inactive |
| CCN1C(=O)NC(=O)C2(CCCC2)C1=O | inactive |
| COc1cc(-n2c(=S)[nH]c3ccc(C)cc3c2=O)c(Cl)cc1Cl | 18.4 µM (active) |
